This is an account of results in PubChem BioAssay AID488890 (Southern Research Specialized Biocontainment Screening …, 2010).

Screen size: about 320,000 compounds; about 1,300 (0.41%) were called active. Not shown: some 3% with an inconclusive outcome. No rule for the calls is given here. A selection follows. Measured potencies and affinities stand elsewhere.

This assay in a line: growth inhibition of non-replicating M. tuberculosis (AID 488890).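 Also: plate controls were DMSO cells for no effect and high antibiotic wells for full effect.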 Conditions: Mycobacterium tuberculosis non-replicating, at 25 µM, stronger effect = higher value.
In the case of `CCn1c(=O)c(C(=O)Nc2ccccc2)c(O)c2ccccc21`, the inhibition – broadly, the change of the read-out against control, counted positive when it falls – was 23%.
The result for `C=CCn1c(=O)c(C(=O)Nc2ncccc2O)c(O)c2ccccc21` reads 27.2%; that for `CC(C)Cn1c(=O)c(C(=O)Nc2cnccn2)c(O)c2ccccc21`, -0.18%; that for `C=CCn1c(=O)c(C(=O)Nc2ccc(C)cc2)c(O)c2ccccc21`, -32%.
The result for `C/C(=N\OCC(=O)OCC(=O)Nc1cc(S(C)(=O)=O)ccc1Cl)c1ccc2c(c1)OCO2` reads 7.45%; that for `Cc1ccccc1NC(=O)c1ccc(Cl)c(NC(=O)c2cccnc2)c1`, -8.32%.
Regarding `C[C@H](NC(=O)OC(C)(C)C)c1nnc(SCC(=O)Nc2cccc(Cl)c2)o1`, the inhibition stood at 16.3%.
The result for `O=C(COc1ccccc1)N=C1SC2CS(=O)(=O)CC2N1c1cccc(F)c1` (configuration not stated) reads 1.19%; that for `CCc1c(C)c2ccc(OCC(N)=O)cc2oc1=O`, 10.3%.
In the case of `CCCOc1ccc2c(C)c(CC(=O)OC)c(=O)oc2c1`, the inhibition amounted to 3.51%.
Under `CC(=O)Oc1ccc2c(=O)c(-c3ccccc3)coc2c1` stands 15.7%; under `CCN(CC)C(=O)Oc1ccc2c(=O)c(-c3ccccc3)coc2c1`, 62.3%.
The result for `COc1ccc2c(=O)c(-c3ccccc3)coc2c1` reads 12.5%.
As for `CC(C)Oc1ccc2c(=O)c(-c3ccccc3)coc2c1`, the inhibition was 22.2%.
Under `CCOc1ccc2c(=O)c(Oc3ccccc3)c(C)oc2c1` stands 57%.
With `Cc1oc2cc(OC(C)C(=O)O)ccc2c(=O)c1Oc1ccccc1` (configuration not stated), the inhibition was -10.2%.
On to `CCN(CC)C(=O)CN(c1ccc(Cl)cc1)S(=O)(=O)c1ccccc1`, for which the inhibition turned out to be 3.57%.
The result for `NS(=O)(=O)c1ccc(NC(=O)c2cccc(Cl)c2)cc1` reads -6.52%; that for `Cc1ccc(SCCC(=O)Nc2ccccc2C(=O)NC2CCCCC2)cc1`, -25.9%; that for `Cc1cc(C)c(NC(=O)CN(C)S(=O)(=O)c2ccc3c(c2)n(C)c(=O)c(=O)n3C)c(C)c1`, -2.46%.
On to `C=CCN1CC(O)=C(c2ccccc2)C1=N`, for which the inhibition is -5.76%.
For `CN(C)C(=O)CSc1nnc(-c2cccnc2)n1-c1ccccc1`, the inhibition was -19.8%.
With `Cc1ccc2ncnc(Nc3ccc(C)c(C)c3)c2c1`, the inhibition is 17.8%.
Under `NC(=O)CSc1nnc(-c2ccncc2)o1` stands 1.06%; under `Cc1ccc(-c2nnc(COC(=O)c3ccco3)o2)cc1`, 60.2%; under `O=C(OCc1nnc(-c2ccccc2)o1)c1ccco1`, 76.9%.
Under `O=C(OCC#CCSc1nnc(-c2cccc3ccccc23)o1)c1cc2ccccc2o1` stands 71.3%.
The result for `CC(=NNC(=O)CSc1nc2ccccc2o1)c1ccco1` reads 13.5%; that for `COc1ccc(-c2nnc(SCC(=O)c3cccs3)o2)cc1`, 63.8%; that for `O=C(COC(=O)c1ccco1)Nc1nnc(-c2ccccc2)o1`, 4.16%.
For the molecule `O=C(CSc1nc2ccccc2o1)N1CCN(C(=O)c2ccco2)CC1`, the inhibition was found to be 7.29%.
In the case of `N#Cc1ccc(-c2ccc(F)cc2)nc1Oc1ccccc1`, the inhibition is 2.75%.
The result for `Cc1onc(-c2c(Cl)cccc2Cl)c1C(=O)NNc1ccccc1` reads 77.8%; that for `CCC(CC)c1nnc(NC(=O)CS(=O)(=O)c2ccccc2)s1`, -1.72%; that for `COCCOC(=O)c1c(NC(=O)CN2CCCc3ccccc32)sc(C(N)=O)c1C`, 22.6%.
With `COc1ccc(N(CC(=O)NC2CCCC2)C(=O)c2ccc(N3CCCCC3)nc2)cc1`, the inhibition worked out at 11%.
Turning to `COCc1nnc(NC(=O)c2cc3ccccc3o2)s1`, the inhibition worked out at 8.81%.
As for `Cc1cccnc1NC(=O)c1cc2ccccc2oc1=O`, the inhibition was found to be 66.8%.
In the case of `Cc1nnc(NC(=O)c2cc3ccccc3o2)s1`, the inhibition came to 16.8%.
Under `O=C(NNC(=O)c1cc2cc(Br)ccc2oc1=O)c1ccc(O)cc1O` stands 23.6%.
The result for `CC(C)c1nnc(NC(=O)c2cc3ccccc3o2)s1` reads -9.61%.
On to `CCCc1nnc(NC(=O)c2cc3ccccc3o2)s1`, for which the inhibition was 16.7%.
Under `c1cc2c3c(cccc3c1)NC(c1ccc3c(c1)OCO3)N2` stands 12.1%.
In the case of `CC1(C)Cc2c(c(-c3ccccc3)nc(N3CCOCC3)c2C(N)=O)CO1`, the inhibition is 0.34%.
Consider `CCCOc1ccc(-c2c(C(=O)N/N=C/c3ccc(OCC)cc3)nnn2-c2nonc2N)cc1`, for which the inhibition amounted to 8.95%.
The result for `COc1ccc(NC(=O)CSc2ccc3nnc(-c4ccccn4)n3n2)cc1OC` reads -12%.
Under `COc1ccc2[nH]c(CN3CCC(CO)(CCOc4ccccc4)CC3)c(C)c2c1` stands 48.7%; under `Cc1nn(C)cc1CN1CCC(CO)(CCOc2ccccc2)CC1`, -0.6%; under `COc1ccc(OC)c(C(=O)NC2CCSc3ccccc32)c1` (configuration not stated), 3.7%.
Under `O=C(Nc1cccc(NC(=O)C2CC3CCCC(C2)C3=O)n1)C1CC2CCCC(C1)C2=O` (configuration not stated) stands 28.2%.
`Cc1cc(Cl)ccc1N=c1ssnc1Cl`: the inhibition was determined as 19.9%.
As for `Cc1ccc(N=c2ssnc2Cl)cc1`, the inhibition is 77.3%.
Take `Cn1nc(C(=O)NCc2cccs2)c2ccccc2c1=O`: the inhibition is 40.9%.
In the case of `COC(=O)c1sc2ncn(-n3c(C)ccc3C)c(=O)c2c1C`, the inhibition was 5.25%.
The result for `Cc1c(C(=O)O)sc2ncn(C)c(=O)c12` reads -3.22%; that for `Cc1cc(C)n2nc(S(=O)(=O)NC(C)(C)C)nc2n1`, -0.21%.
Under `COc1cccc(NS(=O)(=O)c2nc3nc(C)cc(C)n3n2)c1` stands -24.1%.
Consider `COc1ccc(OCC(=O)N(C)CC2COc3ccccc3O2)cc1` (configuration not stated), for which the inhibition worked out at 27.1%.
Under `COCc1nnc(NC(=O)c2cccc(NC(=O)C(C)C)c2)s1` stands -15.2%; under `Cc1ccc(C(=O)N/C(=C\c2cccc([N+](=O)[O-])c2)C(=O)NC(Cc2ccccc2)C(=O)O)cc1` (configuration not stated), 4.43%.
For the molecule `CC(=O)Nc1ccc(N/C(N)=N/c2nc(C)cc(C)n2)cc1`, the inhibition was -1.18%.
`Cc1ccc(N/C(N)=N/c2nc(C)cc(C)n2)cc1`: the inhibition turned out to be 7.73%.
Consider `CC(C)(C)c1ccc(C(=O)NNC(=O)c2ccc(Cl)cc2)cc1`, for which the inhibition was -14.5%.
Regarding `CC(C)(C)NC(=O)C(=O)NNC(=O)c1ccccc1`, the inhibition turned out to be 10.8%.
The result for `O=C(CCC(=O)c1ccc(Br)cc1)Nc1cccnc1` reads 40.4%.
For the molecule `CCN(CC(=O)NC(C)C)C(=O)[C@@H](NC(=O)c1ccco1)C(C)C`, the inhibition is -7.65%.
With `CCCC(O)(CCC)C(=O)NNc1ccccc1`, the inhibition is 23.3%.
Under `CCCCC(O)(CCCC)C(=O)NNc1ccccc1` stands 36.2%.
Regarding `Cc1ccc(-c2nnc(SCC(=O)NCC3CCCO3)n2C)cc1` (configuration not stated), the inhibition is -16.4%.
Under `Cc1ccnc2nc(C(=O)Nc3nnc(-c4ccc(Cl)cc4)o3)nn12` stands 2.05%; under `O=C(Nc1nnc(-c2ccc(Cl)cc2)o1)Nc1ccccc1F`, 11.3%.
Turning to `O=C(Nc1nnc(-c2ccc(Cl)cc2)o1)NC1CCCCC1`, the inhibition was -11.6%.
Under `NC(=O)c1oc2ccccc2c1NC(=O)c1nc2ccccc2s1` stands 5.47%; under `O=C(Nc1nnc(-c2ccc(Cl)cc2)o1)Nc1ccccc1Cl`, -7.45%; under `CC(C)(C)C(=O)Nc1nnc(-c2ccncc2)o1`, 1.94%.
The result for `O=C(Nc1nnc(-c2ccc(Cl)cc2)o1)c1ccc(N2C(=O)CCC2=O)cc1` reads -7.34%; that for `Cc1ccccc1C(=O)Nc1nnc(-c2ccncc2)o1`, 30.5%.
